Test results from PubChem BioAssay.
Values joined by “and” are separate entries in the source; they are usually repeats but may differ in a detail not shown here. Equal values may be shown once. Active and inactive are the calls of the source.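 How the source made its calls, unless noted: active means inhibition at or above 50% relative to wild type and mutant plate controls; inactive means inhibition below 50%.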

What was measured:
[1] = inhibitors of TNFa-induced NFkB p65 translocation, primary screen, imaging, HUVEC, MLSMR starter and 10KST1 sets (AID 438;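 active means inhibition above 20% together with a positive visual image hit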;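 further: compound added about 3h40 before a 20 min TNFalpha stimulation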;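 on inhibition: signal is the nuclear over cytoplasmic p65 intensity ratio per well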); details: HUVEC TNFa-induced p65 nuclear translocation; cell count: measured here: nuclei count (cytotoxicity indicator), at 2.08 µM; inhibition: at 2 µM, stronger effect = higher value, 0% TNFa-plus-vehicle, 100% no-TNFa wells
[2] = inhibitors of mutant huntingtin aggregation, primary screen, imaging, exon1htt(103Q)mCFP cells, high-content imaging (AID 483;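 active means visual image review flags a hit and inhibition of aggregation exceeds 20%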;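 further: compound exposure lasted 3 days before fixation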;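 on nuclei count: percent of the per-plate median nuclei count of sample wells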); details: exon1htt(103Q)mCFP cell line, aggregate imaging, at 2 µM; inhibition of aggregation: stronger effect = higher value; nuclei count: measured here: cell count, toxicity
[3] = inhibitors of E-selectin induction by TNFa, primary screen, imaging, HUVEC, immunofluorescence, MLSMR starter and 10KST1 sets (AID 487;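 active means visually confirmed hit in the image check and inhibition above 20%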;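 on inhibition: signal is fraction of cell area covered by stained E-selectin grains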;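 on nuclei count: 100% = median nuclei count of all wells on the same plate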); details: HUVEC TNFalpha-induced E-selectin immunofluorescence imaging, at 2 µM; inhibition: stronger effect = higher value; nuclei count: measured here: cell number, toxicity
[4] = DUSP6 inhibitors restoring Erk phosphorylation by chemical complementation, primary imaging in DUSP6-transfected HeLa (AID 609;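 active means compounds giving at least 50% inhibition in the cell-based MKP-3 phosphatase rescue imaging test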;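 on inhibition: phospho-Erk level distribution per well compared with pooled transfected vehicle control wells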); details: HeLa MKP-3 transfected, phospho-Erk imaging KS statistic, at 10 µM, cells stimulated with TPA for 15 min
[5] = molecular target: Dual specificity protein phosphatase 6 (Homo sapiens) (UniProt Q16828); experiment: as above; details: HeLa MKP-3 transfected, phospho-Erk imaging KS statistic; at 10 µM; stronger effect = higher value; cells stimulated with TPA for 15 min
[6] = molecular target: Voltage-gated potassium channel subunit beta-2 (Rattus norvegicus) (UniProt P62483); experiment: KvBeta enzyme negative modulators, primary screen, biochemical, NADPH fluorescence (AID 622;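 active means fluorescence slope higher than the sample average by over 3 SD, cut at about -0.22 in these data, passing the limit was not always enough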;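 further: slope of raw intensity against log time taken from 70 to 1610 s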); details: recombinant KvBeta, 4-cyanobenzaldehyde reduction, at 10 µM, stronger effect = higher value
[7] = molecular target: Voltage-gated potassium channel subunit beta-2 (Rattus norvegicus) (UniProt P62483); experiment: KvBeta positive modulators, primary screen, biochemical, NADPH fluorescence (AID 623;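 active means NADPH fluorescence slope more negative than the mean of all samples by about 3 SD, 99.7% confidence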;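 further: fluorescence intensity change per second fitted from 20 to 320 s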); details: Recombinant KvBeta, NADPH fluorescence decrease slope, 10 min; at 10 µM; stronger effect = lower value
[8] = molecular target: Alpha-2C adrenergic receptor (Homo sapiens) (UniProt P18825); experiment: modulators of alpha2C/GIRK thallium flux, primary screen, cell-based, HEK293 alpha2C/GIRK1/2 (AID 624;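 active means fluorescence slope after compound addition differing from the mean of all screened samples at 99.7% confidence, in either direction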;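 further: slope of fluorescence ratio to pre-addition baseline per second over 15 to 24 s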); details: thallium flux BTC fluorescence, at 10 µM, actives lie on both sides
[9] = inhibitors of larval lipid processing in zebrafish, primary screen, whole organism, PED6 fluorescence, gall bladder and intestine (AID 686;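 active means a full or partial loss of lipid-probe fluorescence in the fish gall bladder, intestine or both, judged by eye; inactive means no fluorescence loss, or compound toxic to the fish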;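 further: larvae 5 to 7 days old with five fish per well; signal comes from phospholipase A2 cleavage of quenched PED6 carried via bile; overnight exposure to compound and PED6 before scoring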); details: Zebrafish larvae PED6 lipid processing, fluorescence scoring; screened at 20 µM (by protocol)
[10] = inhibitors of Chlamydomonas gravitaxis, primary screen, whole organism, Chlamydomonas reinhardtii, WT vs cilia-less mutant, absorbance, 96-well (AID 463189); details: OD600 absorbance, 2 days, at 10 µM, stronger effect = higher value;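 further: 0% = wild type cc124 cells in DMSO and 100% = ciliumless bld1 mutant cells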
[11] = inhibitors of Sendai virus-induced IRF3 signaling, primary screen, TLR/RLR signaling modifier project, cell-based, Sendai virus stimulus, luciferase, 10K MLSCN set (AID 602276;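 active means inhibition at or above 50% at 10 µM; inactive means inhibition below 50%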;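 further: firefly luciferase from ISG56 promoter only with Renilla not read in this screen; 0% = Sendai virus plus DMSO and 100% = medium plus DMSO without virus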); details: HEK293 RL24 IRF3 luciferase reporter, at 10 µM, stronger effect = higher value
[12] = inhibitors of poly I:C-induced TLR3 signaling, primary screen, cell-based, poly I:C stimulus, luciferase, 10K MLSCN set (AID 602277;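 active means inhibition of the reporter signal at or above 50%; inactive means inhibition below 50%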); details: HEK293-TLR3 RL24 IRF3 luciferase reporter, at 10 µM, stronger effect = higher value
[13] = measured here: cell density z-score
[14] = measured here: nuclear c-Myc green intensity z-score
[15] = measured here: nuclear pErk red intensity z-score, stronger effect = higher value

Chain of Dual specificity protein phosphatase 6 (Homo sapiens) (Q16828 whole entry, looked up): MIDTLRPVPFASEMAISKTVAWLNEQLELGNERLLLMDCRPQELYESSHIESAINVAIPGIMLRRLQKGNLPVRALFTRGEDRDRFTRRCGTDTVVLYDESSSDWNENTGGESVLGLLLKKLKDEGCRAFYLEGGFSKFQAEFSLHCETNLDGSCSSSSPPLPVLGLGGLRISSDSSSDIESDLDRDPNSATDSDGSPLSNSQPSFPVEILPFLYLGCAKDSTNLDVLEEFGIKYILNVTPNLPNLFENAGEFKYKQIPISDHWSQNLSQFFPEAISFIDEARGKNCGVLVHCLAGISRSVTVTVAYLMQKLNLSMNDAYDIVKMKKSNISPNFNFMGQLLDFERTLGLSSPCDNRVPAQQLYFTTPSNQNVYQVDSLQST
Chain of Alpha-2C adrenergic receptor (Homo sapiens) (P18825 whole entry, looked up): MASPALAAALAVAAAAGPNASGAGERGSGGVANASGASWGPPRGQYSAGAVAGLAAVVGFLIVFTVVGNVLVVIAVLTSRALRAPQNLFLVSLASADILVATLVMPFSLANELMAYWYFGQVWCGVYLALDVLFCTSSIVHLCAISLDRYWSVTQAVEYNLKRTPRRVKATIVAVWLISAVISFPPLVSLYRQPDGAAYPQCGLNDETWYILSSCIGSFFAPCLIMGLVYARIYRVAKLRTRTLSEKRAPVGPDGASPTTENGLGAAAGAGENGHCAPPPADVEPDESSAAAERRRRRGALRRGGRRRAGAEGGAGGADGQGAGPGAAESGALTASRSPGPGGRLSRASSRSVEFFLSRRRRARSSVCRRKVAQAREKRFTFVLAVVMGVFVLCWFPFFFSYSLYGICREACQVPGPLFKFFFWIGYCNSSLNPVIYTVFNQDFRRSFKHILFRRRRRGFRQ
Chain of Voltage-gated potassium channel subunit beta-2 (Rattus norvegicus) (P62483 whole entry, looked up): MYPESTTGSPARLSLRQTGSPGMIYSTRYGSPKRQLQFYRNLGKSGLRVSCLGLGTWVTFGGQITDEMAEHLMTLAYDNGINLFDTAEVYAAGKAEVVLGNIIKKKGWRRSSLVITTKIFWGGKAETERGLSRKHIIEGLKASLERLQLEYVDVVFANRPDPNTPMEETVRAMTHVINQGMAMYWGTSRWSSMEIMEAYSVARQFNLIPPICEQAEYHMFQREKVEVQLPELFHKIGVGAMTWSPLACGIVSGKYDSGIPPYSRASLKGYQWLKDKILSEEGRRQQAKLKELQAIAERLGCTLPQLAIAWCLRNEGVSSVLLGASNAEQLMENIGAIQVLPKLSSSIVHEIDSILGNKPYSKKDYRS

Row | Structure (SMILES) | cell count [1] | inhibition [1] | inhibition of aggregation [2] | nuclei count [2] | inhibition [3] | nuclei count [3] | z-score [4, 13] | z-score [4, 14] | z-score [4, 15] | inhibition [5] | fluorescence slope [6] | NADPH fluorescence slope [7] | slope [8] | outcome [9] | inhibition [10] | inhibition [11] | inhibition [12]
1 | C[C@]12CCC(=O)C=C1CC[C@@H]1[C@@H]2[C@@H](O)C[C@@]2(C)[C@H]1CC[C@]2(O)C(=O)COC(=O)CCC(=O)O | 638 and 636 | 1.3% (inactive) and -6.2% (inactive) | -14.6% (inactive) and 5.9% (inactive) | 81.4% and 75.3% | -73.5% (inactive) and -140% (inactive) | 113% and 141% | -0.295 and 0.975 | -0.899 and -0.385 | -0.0646 and -0.0458 | 7.39% (inactive) and 11.3% (inactive) | -0.492 (inactive) and -0.463 (inactive) | -9e-05 (inactive) and -1.6e-05 (inactive) | 0.00441 (inactive) and 0.00453 (inactive) | inactive | 1.85% (inactive) and -7.48% (inactive) and -3.81% (inactive) | 5.11% (inactive) and 1.12% (inactive) | 30.2% (inactive) and 30.8% (inactive)
2 | CCOC(=O)c1c(C(F)(F)C(F)(F)C(F)(F)C(F)(F)F)n[nH]c1C | 532 | -3.7% (inactive) | 10.3% (inactive) | 97.3% | -78.6% (inactive) | 128% | -0.312 | 0.0825 | -0.449 | 11.3% (inactive) | -0.521 (inactive) | -9.8e-05 (inactive) | 0.00424 (inactive) | inactive | 17.6% (inactive) | 17.2% (inactive) | 24.6% (inactive)
3 | Oc1c(I)cc(I)c2cccnc12 | 615 | -0.5% (inactive) | -10.9% (inactive) | 110% | -79.9% (inactive) | 121% | -0.0594 | -1.99 | 1.27 | -11.9% (inactive) | -0.436 (inactive) | 7.6e-06 (inactive) | 0.00528 (inactive) | inactive | 2.25% (inactive) | 12.4% (inactive) | 30.5% (inactive)
4 | CC(C[N+](C)(C)C)OC(N)=O (stereo not given) | 492 | 17.2% (inactive) | -16.6% (inactive) | 106% | -25.7% (inactive) | 125% | -0.295 | 0.566 | -0.0176 | 5.42% (inactive) | -0.491 (inactive) | -6.6e-05 (inactive) | 0.00575 (inactive) | inactive | 4.16% (inactive) and 23.3% (inactive) | 14.7% (inactive) | 38.3% (inactive)
5 | Cc1nc(SC2C=CS(=O)(=O)C2)n[nH]1 (stereo not given) | 427 | -0.8% (inactive) | 10.8% (inactive) | 98.1% | -43.2% (inactive) | 139% | -0.37 | 0.156 | 1.24 | -6.86% (inactive) | -0.482 (inactive) | -0.000222 (inactive) | 0.00468 (inactive) | inactive | -12% (inactive) | 14.6% (inactive) | 18.4% (inactive)
6 | CN1[C@@H](CC(=O)c2ccccc2)CCC[C@H]1C[C@H](O)c1ccccc1 | 617 | -3.2% (inactive) | -2.2% (inactive) | 96.2% | -81.3% (inactive) | 120% | -0.242 | -0.85 | 0.339 | 21.2% (inactive) | -0.436 (inactive) | -0.000135 (inactive) | 0.00528 (inactive) | inactive | 1.79% (inactive) and -5.55% (inactive) | 8% (inactive) | 31.3% (inactive)
7 | COc1cc([C@@H]2[C@H]3CN(C)CC=C3C(C#N)=C(N)C2(C#N)C#N)cc2c1OCO2 | 394 | -2.2% (inactive) | 31.8% (inactive) | 111% | -39.2% (inactive) | 109% | 0.739 | -0.834 | 0.31 | 57.9% (inactive) | -0.309 (inactive) | 9.9e-07 (inactive) | 0.00454 (inactive) | inactive | 38% (inactive) | 4.57% (inactive) | 19.8% (inactive)
8 | O=C(C1=C(O)C(=O)N(c2ncccn2)C1c1cccc(Cl)c1)c1ccco1 (stereo not given) | 454 | -2.1% (inactive) | 23.5% (inactive) | 97.7% | -61.9% (inactive) | 138% | 0.991 | -0.348 | 0.185 | -4.7% (inactive) | -0.349 (inactive) | -2.5e-05 (inactive) | 0.00586 (inactive) | inactive | 3.84% (inactive) | 11% (inactive) | 1.21% (inactive)
9 | O=C(O)c1ccc(COc2c(F)c(F)c(F)c(F)c2F)o1 | 492 | -12.2% (inactive) | -42.8% (inactive) | 99.6% | -83.7% (inactive) | 129% | 0.991 | -1.28 | -0.83 | -3.5% (inactive) | -0.433 (inactive) | -0.000148 (inactive) | 0.00486 (inactive) | inactive | -7.74% (inactive) | -5.03% (inactive) | -6.07% (inactive)
10 | CCCC(=O)Nc1ncnc2c1ncn2[C@@H]1O[C@@H]2COP(=O)(O)O[C@H]2[C@H]1OC(=O)CCC | 447 | 15.4% (inactive) | 14.3% (inactive) | 96.1% | -67.8% (inactive) | 127% | 0.217 | 0.395 | 0.177 | 21.2% (inactive) | -0.511 (inactive) | -7.6e-06 (inactive) | 0.00504 (inactive) | inactive | 29.3% (inactive) | 18.6% (inactive) | 40.7% (inactive)
11 | CCSc1nc(N)c(C#N)c(-c2ccccc2Cl)c1C#N | 494 | -3.2% (inactive) | 25.1% (inactive) | 71.7% | -29% (inactive) | 107% | -2.31 | 3.1 | 0.136 | -5.89% (inactive) | -0.473 (inactive) | -0.000189 (inactive) | 0.00512 (inactive) | inactive | -6.34% (inactive) | -0.977% (inactive) | 7.05% (inactive)
12 | COc1cccc(Cn2c(Oc3ccccc3)nc3c2c(=O)n(C)c(=O)n3C)c1 | 373 | -4.8% (inactive) | 17.7% (inactive) | 87.9% | -67.3% (inactive) | 150% | -0.332 | -0.584 | 0.142 | 1.04% (inactive) | -0.369 (inactive) | -2.2e-05 (inactive) | 0.00481 (inactive) | inactive | 8.33% (inactive) | 19.3% (inactive) | 10.3% (inactive)
13 | COC(=O)c1ccc(-c2sc3nc(N4CCOCC4)c4c(c3c2N)CCCC4)o1 | 683 | -7.7% (inactive) | -43% (inactive) | 103% | 18.1% (inactive) | 126% | -0.0797 | 0.0278 | 1.68 | 14.4% (inactive) | -0.000813 (inactive) | 0 (inactive) | 0.0101 (inactive) | inactive | -6.82% (inactive) | 13% (inactive) | -14.5% (inactive)
14 | CCN(CC)c1ccc2c(C)c(-c3ccc(N)cc3)c(=O)oc2c1 | 446 | -5% (inactive) | 6.3% (inactive) | 98.2% | 25% (inactive) | 149% | 0.788 | 0.208 | -0.594 | -4.78% (inactive) | -0.133 (active) | 0 (inactive) | 0.00526 (inactive) | inactive | 55.8% (active) | -44% (inactive) | -91% (inactive)
15 | CC(O)Cn1cnc2c1c(=O)n(C)c(=O)n2C (stereo not given) | 541 | -7% (inactive) | 11.8% (inactive) | 99.1% | -13.1% (inactive) | 128% | 1.09 | -0.569 | -0.416 | 15.3% (inactive) | -0.45 (inactive) | -7.7e-05 (inactive) | 0.00504 (inactive) | inactive | 23.2% (inactive) | 12% (inactive) | 29.4% (inactive)
16 | CN(CCO)CC(O)Cn1cnc2c1c(=O)n(C)c(=O)n2C (stereo not given) (tested in a mixture with another compound) | 638 | -0.3% (inactive) | 1.1% (inactive) | 103% | 6.8% (inactive) | 125% | 0.569 | 0.0927 | 0.334 | 10.2% (inactive) | -0.511 (inactive) | -6e-05 (inactive) | 0.00421 (inactive) | inactive | -10.3% (inactive) | 3.79% (inactive) | 33.4% (inactive)
17 | NS(=O)(=O)c1cc2c(cc1C(F)(F)F)NC(Cc1ccccc1)NS2(=O)=O (stereo not given) | 519 | -2.8% (inactive) | 18.4% (inactive) | 75.3% | -18.5% (inactive) | 105% | -0.539 | -0.574 | 0.0203 | -0.493% (inactive) | -0.528 (inactive) | 7.9e-07 (inactive) | 0.00523 (inactive) | inactive | -16.5% (inactive) | 9.6% (inactive) | 2% (inactive)
18 | CCC(=O)Oc1ccc(/C(CC)=C(\CC)c2ccc(OC(=O)CC)cc2)cc1 | 550 | -4.1% (inactive) | 3.5% (inactive) | 97.5% | -13.5% (inactive) | 127% | -0.723 | 0.714 | 1.03 | 3.45% (inactive) | -0.443 (inactive) | -5.7e-05 (inactive) | 0.00761 (inactive) | inactive | 9.5% (inactive) | 11.1% (inactive) | 42.9% (inactive)
19 | COc1ccc(C(=O)Nc2cccnc2)cc1C(=O)Nc1cccnc1 | 654 | 4.4% (inactive) | -4.7% (inactive) | 101% | -4.7% (inactive) | 72.8% | 0.737 | -0.175 | -0.517 | 23.4% (inactive) | -0.448 (inactive) | -4.6e-05 (inactive) | 0.00454 (inactive) | inactive | -3.27% (inactive) | 11.5% (inactive) | 36% (inactive)
20 | CC(C)(C)NCC(O)c1cc(O)cc(O)c1 (stereo not given) | 472 | -2.4% (inactive) | 21.1% (inactive) | 89.3% | -7% (inactive) | 88.9% | 0.22 | -3 | -0.525 | 1.38% (inactive) | -0.472 (inactive) | -6.7e-05 (inactive) | 0.00544 (inactive) | inactive | 6.82% (inactive) and -7.52% (inactive) | 7.09% (inactive) | 35.9% (inactive)
